The campaign covered roughly 360,000 compounds. About 3,900 (1.1%) were called active. The full list was thinned out, with actives kept by preference. Values without a mark were called inactive.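 Rule for the calls: active = mean replicate inhibition score of at least 50 and every replicate individually at or above 50; inconclusive = only one of the two criteria met; inactive = mean below 50 and not all replicates reaching 50.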
Assay: inhibitors of HIV-1 Env-driven cell-cell fusion, primary screen, HeLa-JRFL effector, CEM21 target cells, luciferase (AID 651610);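 note: 0% = plate neutral controls and 100% = maraviroc near 300 nM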
Details: active compounds read high; at 16.7 µM unless noted

Structure (SMILES)	inhibition
CO[C@H]1CN(C)C(=O)c2ccc(NS(C)(=O)=O)cc2OC[C@@H](C)N(C(=O)c2ccc3c(c2)OCO3)C[C@@H]1C	3.98%
COc1ccc(NC(=O)N(C)C[C@@H]2Oc3ccc(NC(=O)CCN4CCOCC4)cc3C(=O)N([C@@H](C)CO)C[C@H]2C)cc1	-19.9%
CNC[C@H]1Oc2c(NC(=O)C3CC3)cccc2C(=O)N([C@@H](C)CO)C[C@@H]1C	-1.43%
Cc1noc(C)c1NC(=O)N(C)C[C@@H]1OCCCC[C@H](C)Oc2ccc(NC(=O)c3ccccc3)cc2C(=O)N([C@@H](C)CO)C[C@@H]1C	18.4%
Cc1cccc(-n2c(SCC(N)=O)nc3c(c2=O)C2(CCCCC2)Cc2ccccc2-3)c1	87% [at 12.3 µM] (active)
CCN(C(=O)CN1C(=O)/C(=C/c2ccc(F)cc2)SC1=S)C1CCS(=O)(=O)C1 (configuration not stated)	-11.4% [at 12.3 µM]
NS(=O)(=O)c1ccc2nc(NC(=O)C3=COCCO3)sc2c1	-13.9% [at 12.3 µM]
CN1[C@@H]2c3ccc(-c4ccc(F)cc4)c(=O)n3C[C@H]1[C@H](CO)[C@H]2C(=O)NC1CCC1	0.501%
O=C(C[C@H]1CC[C@H](NS(=O)(=O)c2ccccc2)[C@H](CO)O1)NCc1ccncn1	2.23%
COc1ccc2cc(-c3[nH]ncc3CNCCn3nc(C)cc3C)ccc2c1	-11.4% [at 12.3 µM]
COc1ccc(NC(=O)Nc2ccc3c(c2)CC(=O)N([C@@H](C)CO)C[C@H](C)[C@@H](CN(C)S(=O)(=O)c2cn(C)cn2)O3)cc1	13%
Cc1occc1C(=O)Nc1cccc(S(=O)(=O)N2CCOCC2)c1	-25.4% [at 12.3 µM]
COCC#Cc1cnc2c(c1)C(=O)N([C@@H](C)CO)C[C@@H](C)[C@@H](CN(C)C(=O)Nc1ccccc1OC)O2	2.09%
COc1ccc(-c2cc(-c3ccc(N)cc3)nc(N)c2C#N)cc1OC	22.6% [at 12.3 µM]
N#C[C@H]1[C@@H](c2ccc(C3=CCCCC3)cc2)[C@@H](CO)N1C(=O)NC1CCCCC1	0.133%
C[C@@H](CN1C2=NC[C@@H](Cc3ccccc3)N2C[C@H]1Cc1ccc(O)cc1)NC(=O)CCC1CCCCC1	-12.9% [at 12.3 µM]
C[C@@H]1CN([C@H](C)CO)C(=O)c2cc(-c3ccccc3F)cnc2O[C@H]1CN(C)C(=O)NC1CCCCC1	-1.88%
C/C=C/c1ccccc1[C@@H]1[C@@H](C#N)N(c2nc(CC)cs2)[C@@H]1CO	-1.66%
O=C(Cc1ccncc1)Nc1ccc2c(c1)[C@@H]1C[C@H](CC(=O)N3CCCCC3)O[C@H](CO)[C@@H]1O2	9.17%
Cc1ccccc1-c1cnc2c(c1)C(=O)N([C@H](C)CO)C[C@H](C)[C@@H](CN(C)C(=O)c1ccccc1)O2	-8.15%
N#C[C@H]1[C@H](c2ccc(-c3ccccc3)cc2)[C@@H](CO)N1C(=O)Cc1ccccc1	-31.2%
CN(C(=O)CN1C(=O)/C(=C/c2ccc(Cl)cc2)SC1=S)C1CCS(=O)(=O)C1 (configuration not stated)	55.1% [at 12.3 µM] (active)
CN1CCN(C(=O)C[C@@H]2C[C@@H]3c4cc(NC(=O)c5ccc6c(c5)OCO6)ccc4O[C@@H]3[C@H](CO)O2)CC1	2.49%
COC(=O)[C@@]12CCCN1[C@H](c1ccc(-c3ccc(F)cc3)c(OC)c1)[C@H]1C(=O)N(C)C(=O)[C@H]12	71.6% [at 12.3 µM] (active)

Structure (SMILES)	inhibition
C[C@H]1CCCCO[C@H](CN(C)C(=O)Nc2ccc3c(c2)OCO3)[C@@H](C)CN([C@@H](C)CO)C(=O)c2cc(NC(=O)Nc3ccccc3)ccc2O1	-15.3%
C[C@H]1CN([C@@H](C)CO)C(=O)Cc2cc(NC(=O)Cc3ccccc3)ccc2O[C@H]1CN(C)S(=O)(=O)c1cccs1	98.7% [at 12.3 µM] (active)
CCS(=O)(=O)Nc1ccc2c(c1)C(=O)N(C)[C@H]1CC[C@H](CC(=O)NCc3ccccc3F)O[C@H]1CO2	-0.764%
Cn1c(C(=O)N2CCC(C(N)=O)CC2)cc2c(=O)n(C)c3ccccc3c21	0.068% [at 12.3 µM]
C[C@@H]1CCCCO[C@H](CN(C)Cc2ccc(C(F)(F)F)cc2)[C@H](C)CN([C@H](C)CO)C(=O)c2cc(NC(=O)Nc3ccc(F)cc3)ccc2O1	9.27%
CC1(C(=O)NCc2cccc3ccccc23)CCN1Cc1ccc(-c2ccccc2)o1 (configuration not stated)	102% [at 12.3 µM] (active)
C[C@@H]1CCCCO[C@@H](CN(C)S(=O)(=O)c2ccc(F)cc2)[C@@H](C)CN([C@@H](C)CO)C(=O)c2cc(NC(=O)Nc3ccc4c(c3)OCO4)ccc2O1	-5.81%
C[C@@H]1CN([C@H](C)CO)C(=O)c2cccc(NS(=O)(=O)c3ccc(Cl)cc3)c2O[C@@H]1CN(C)Cc1ccc(Cl)c(Cl)c1	74.9% (active)
COc1ccc(NC(=O)Nc2ccc3c(c2)C(=O)N([C@@H](C)CO)C[C@H](C)[C@@H](CN(C)S(=O)(=O)c2ccc(Cl)cc2)O3)cc1	7.85%
Cc1ccc(S(=O)(=O)Nc2cccc3c2O[C@H](CN(C)S(=O)(=O)c2cn(C)cn2)[C@H](C)CN([C@H](C)CO)C3=O)cc1	-8.23%
CCOC(=O)C1=C(CN2CCc3ccccc32)NC(=O)NC1c1cc(C)ccc1C (configuration not stated)	-13.6% [at 12.3 µM]
Cc1noc(C)c1NC(=O)N[C@@H]1C=C[C@H](CC(=O)N2CCCCC2)O[C@H]1CO	7.13%
CN(C)C(=O)C[C@H]1C[C@H]2c3cc(NC(=O)Nc4ccccc4F)ccc3O[C@H]2[C@@H](CO)O1	1.88%
COc1ccc(NC(=O)Nc2ccc3c(c2)CC(=O)N([C@H](C)CO)C[C@H](C)[C@H](CN(C)S(=O)(=O)c2ccccc2)O3)cc1	59.1% (active)
C[C@@H]1CN([C@@H](C)CO)C(=O)c2cc(N(C)C)ccc2O[C@H]1CN(C)Cc1ccc(C(F)(F)F)cc1	14.9%
COc1ccc(NC(=O)Nc2ccc3c(c2)C(=O)N([C@@H](C)CO)C[C@H](C)[C@H](CN(C)Cc2ccc(C(F)(F)F)cc2)OCCCC[C@H](C)O3)cc1	55.7% (active)
C[C@@H]1CN([C@H](C)CO)C(=O)c2cc(C#CC3CCCCC3)cnc2O[C@@H]1CN(C)C(=O)NC1CCCC1	10.8%
C[C@H]1CN([C@@H](C)CO)C(=O)c2cc(NC(=O)NC3CCCCC3)ccc2O[C@@H]1CN(C)S(=O)(=O)c1cccs1	7.17%
C[C@@H]1CN([C@H](C)CO)C(=O)Cc2cc(NC(=O)Nc3ccc(F)cc3)ccc2O[C@@H]1CN(C)C(=O)Nc1ccc2c(c1)OCO2	8.43%
COc1ccc(CCNC(=O)C2CCCN(Cc3nc(-c4cccc(Cl)c4)oc3C)C2)cc1OC (configuration not stated)	81.2% [at 12.3 µM] (active)
C[C@@H]1CCCCO[C@@H](CN(C)CC2CC2)[C@H](C)CN([C@H](C)CO)C(=O)c2cc(NC(=O)C3CCCCC3)ccc2O1	-2.41%
Cc1cc(C)cc(OCC(=O)Nc2ccc(S(=O)(=O)Nc3ccccn3)cc2)c1	19.9% [at 12.3 µM]
CN(C(=O)c1cccc([N+](=O)[O-])c1)c1ccccc1C(=O)NCc1ccccc1	29.4% [at 12.3 µM]
CCCCCCSc1ccc([C@@H]2[C@H]3C(=O)N(CC)C(=O)[C@H]3[C@]3(C(=O)OC)CCCCN23)cc1	8.61% [at 12.3 µM]

Structure (SMILES)	inhibition
C[C@@H]1CN([C@H](C)CO)C(=O)Cc2cc(NC(=O)Cc3ccccc3)ccc2O[C@H]1CN(C)S(=O)(=O)c1cccs1	25.8%
C[C@@H]1CCCCO[C@@H](CN(C)CC2CCCCC2)[C@H](C)CN([C@H](C)CO)C(=O)c2cc(NC(=O)C3CCCCC3)ccc2O1	68.4% (active)
C[C@@H]1CCCCO[C@H](CN(C)Cc2ccc3c(c2)OCO3)[C@@H](C)CN([C@H](C)CO)C(=O)c2cc(N(C)C)ccc2O1	-11.2%
C[C@@H]1CN([C@@H](C)CO)C(=O)c2cc(NC(=O)c3ccncc3)ccc2O[C@@H]1CN(C)Cc1ccncc1	85.6% (active)
C[C@@H]1CN([C@H](C)CO)S(=O)(=O)c2ccc(-c3ccccc3)cc2O[C@H]1CN(C)C(=O)C1CCC1	19.5%
C[C@@H]1CCCCO[C@@H](CN(C)Cc2ccc(C(F)(F)F)cc2)[C@H](C)CN([C@H](C)CO)C(=O)c2cc(NS(=O)(=O)c3ccc(F)cc3)ccc2O1	32.9%
C[C@H](CO)N1C[C@H](C)[C@H](CN(C)S(=O)(=O)c2cccs2)Oc2ccc(NS(=O)(=O)c3ccc(Cl)cc3)cc2CC1=O	55.2% (active)
COc1ccc(NC(=O)Nc2ccc3c(c2)C(=O)N([C@H](C)CO)C[C@H](C)[C@H](CN(C)Cc2ccncc2)OCCCC[C@H](C)O3)cc1	58.1% (active)
COc1ccc(C(CNC(=O)COc2ccccc2OC)N2CCCCC2)cc1 (configuration not stated)	1.58% [at 12.3 µM]
C[C@H]1CN([C@@H](C)CO)C(=O)c2ccccc2-c2ccccc2CO[C@H]1CN(C)S(=O)(=O)c1ccccc1C#N	66.4% (active)
COc1ccc(NC(=O)N(C)C[C@H]2Oc3ccc(NC(=O)NC(C)C)cc3CC(=O)N([C@H](C)CO)C[C@H]2C)cc1	2.47%
Cc1ccc(S(=O)(=O)N[C@@H]2CC[C@@H](CC(=O)O)O[C@@H]2CO)cc1	7.43%
CN1CCN(C(=O)C[C@@H]2C[C@H]3c4cc(NC(=O)NC5CCCC5)ccc4O[C@H]3[C@H](CO)O2)CC1	-16.8%
Cc1ccc(S(=O)(=O)NCC[C@@H]2CC[C@H](NC(=O)c3ccccn3)[C@H](CO)O2)cc1	-12.9%
CCC(=O)Nc1ccc2c(c1)OC[C@H](C)N(Cc1ccccc1F)C[C@H](C)[C@@H](OC)CN(C)C2=O	27.1%
C[C@H](CO)N1C[C@H](C)[C@H](CN(C)Cc2ccc(C(F)(F)F)cc2)OCCCC[C@H](C)Oc2ccc(NS(=O)(=O)c3ccc(Cl)cc3)cc2C1=O	18.4%
Cc1ccc(NS(=O)(=O)c2ccc(C(C)(C)C)cc2)cn1	3.22% [at 12.3 µM]
C[C@H](NC(=O)C[C@@H]1CC[C@H](NC(=O)CN2CCOCC2)[C@H](CO)O1)c1ccccc1	-13.9%
Cc1ccccc1-n1cc(CNC(=O)CC2C(=O)NCCN2C/C=C/c2ccccc2)cn1 (configuration not stated)	58% [at 12.3 µM] (active)
CN1C(=O)c2cc(NC(=O)c3cccs3)ccc2OC[C@H]2O[C@@H](CC(=O)NCC3CC3)CC[C@@H]21	3.56%
O=C(C[C@@H]1C[C@@H]2c3cc(NC(=O)C4CCC4)ccc3O[C@@H]2[C@@H](CO)O1)NCCN1CCCCC1	-4.86%
CCOC(=O)C1=C(CCc2ccccc2)NC(=O)NC1c1ccc2ccccc2c1 (configuration not stated)	6.29% [at 12.3 µM]
CNC[C@H]1Oc2cc(-c3cccnc3)ccc2S(=O)(=O)N([C@@H](C)CO)C[C@H]1C	-16.2%
Cc1ccc(S(=O)(=O)N(C)C[C@H]2Oc3ccc(NS(C)(=O)=O)cc3CC(=O)N([C@@H](C)CO)C[C@H]2C)cc1	-22.8%

— PubChem BioAssay AID651610 (Broad Institute, 2012)
